Drawing on PubChem BioAssay AID1578 (Sanford-Burnham Center for Chemical Genomics, 2009), this text covers inhibition for 96 compounds.

In all, about 290,000 compounds went through this assay and about 3,000 (1%) were called active. No stated cut-off is given here; in the data, active means inhibition mostly above about 36% (no sharp cut-off); inactive means mostly below about 34%. This excerpt belongs to a sample that is enriched for actives.

The nature of the experiment: inhibition of NOD1-driven NF-kB reporter – cell-based, luminescence, uHTS, primary screen (AID 1578).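 Further: HEK-293T reporter cells stimulated with the NOD1 agonist gamma-tri-DAP.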 As to conditions: NOD1-driven NF-kB luciferase reporter cells, at 4 µM, stronger effect = higher value.
For `Cc1cc(C)cc(NC(=O)C[n+]2ccccc2)c1`, the inhibition – broadly, the change of the read-out against control, counted positive when it falls – was 45.4% (inactive).

`O=C(N/N=C/c1ccc([N+](=O)[O-])cc1)c1[nH]ncc1Br`: the inhibition was -5% (inactive).

On to `Cc1ccc(-c2nc(N)sc2-c2ccccc2)cc1C`, for which the inhibition was -14% (inactive).

For `O=C(NCc1cccnc1)c1ccc(-c2cc(Cl)ccc2Cl)o1`, the inhibition was 42.3% (inactive).

`CC(=O)N1CCOc2cc(S(=O)(=O)NC(C)c3ccccc3)c(Cl)cc21` (stereo unspecified): the inhibition was 59.9% (active).

Take `COc1cc(OC)cc(C(=O)O/N=C(\N)c2ccccn2)c1`: the inhibition was -12.2% (inactive).

As for `CCCC(c1nnnn1C(C)(C)C)N1CCN(c2ccccc2)CC1` (stereo unspecified), the inhibition was -12.7% (inactive).

For the compound `CC(C)OC(=O)CC(=O)CSc1nc2c(cc1C#N)CCCCC2`, the inhibition is -26.3% (inactive).

Take `COc1ccccc1N1CCN(C2CCCN(C(=O)CCC(C)=O)C2)CC1` (stereo unspecified): the inhibition was -21% (inactive).

On to `O=C(O)CCCC(=O)Nc1ccc(Oc2ncnc3cc(Cl)ccc23)nc1`, for which the inhibition was -10.7% (inactive).

In the case of `O=C(N/N=C/c1ccc(OCc2ccccc2)cc1)c1ccncc1`, the inhibition was -35.1% (inactive).

As to `CCCCNC(=O)[C@H](Cc1c[nH]c2ccccc12)NC(=O)c1ccccc1Cl`, the inhibition is -18.4% (inactive).

As for `Cc1ccc2nc(NC(=O)c3ccccc3F)sc2c1`, the inhibition was -69.7% (inactive).

With `O=C1/C(=C/c2ccc(F)cc2)CCC1C1CCCC1` (stereo unspecified), the inhibition is -42.1% (inactive).

`COc1ccc(/C=N/NC(=O)c2ccc(Br)cc2)c(OC)c1`: the inhibition was -40.4% (inactive).

In the case of `CCOP(=O)(OCC)/C(=N/OC(=O)c1ccccc1C)C(N)=O`, the inhibition was -58.9% (inactive).

`COc1ccc(/C=C(\C#N)c2nc3ccccc3[nH]2)cc1O`: the inhibition was 12% (inactive).

`CN(C)CCNC(=O)/C(=C/c1ccc(-c2ccc(Cl)cc2)o1)NC(=O)c1ccccc1`: the inhibition is -19.3% (inactive).

Turning to `CCCCCCc1cc2cc(S(=O)(=O)c3ccc(C)cc3)c(=O)oc2cc1O`, the inhibition is -36.3% (inactive).

With `O=C(c1cc2sccc2n1Cc1ccccc1)N1CCc2ccccc21`, the inhibition is -5.9% (inactive).

On to `COc1ccc(/C=C/C(O)=C2/C(=O)NC3(C)CC2c2ccccc2O3)c(OC)c1OC` (stereo unspecified), for which the inhibition is 69.9% (active).

As to `CC1CN(S(=O)(=O)c2ccc(C(=O)Nc3ccc(S(=O)(=O)Nc4ncccn4)cc3)cc2)CC(C)O1` (stereo unspecified), the inhibition was -34.7% (inactive).

Turning to `COc1ccccc1-n1cc(-c2ccc(Br)cc2)[nH]c1=S`, the inhibition was -0.3% (inactive).

As for `COc1ccccc1-c1cc(-c2ccccc2)nc(=O)[nH]1`, the inhibition is -2.4% (inactive).

Turning to `Oc1ccc(/C=N\Nc2nncc(-c3ccccc3)n2)cc1`, the inhibition is 59.3% (active).

On to `COC(=O)c1cc(-c2ccccc2)sc1NC(=O)c1cc(C)on1`, for which the inhibition was -4.3% (inactive).

Turning to `N#Cc1c(-c2ccccc2)nc(SCc2cccc(Cl)c2)[nH]c1=O`, the inhibition was 18.9% (inactive).

For `CS(=O)(=O)c1ccc2nc(NC(=O)c3cccc(Cl)c3)sc2c1`, the inhibition was -1.3% (inactive).

On to `CN(C)c1ccc(/C=C(\C#N)c2ccccn2)cc1`, for which the inhibition is 73.6% (active).

With `COc1ccc(Cc2nnc(NC(=O)c3cccc(F)c3)s2)cc1OC`, the inhibition was -8% (inactive).

Consider `O=[N+]([O-])c1cc(Cl)cc(/C=N/Nc2nc3ccccc3s2)c1O`, for which the inhibition was 1.6% (inactive).

With `Clc1ccccc1-c1nn2c(-c3ccncc3)nnc2s1`, the inhibition is 64.5% (inactive).

Take `Cc1cccnc1Nc1ncnc(N)c1[N+](=O)[O-]`: the inhibition is -32% (inactive).

For the compound `O=C(CS(=O)(=O)c1cn(CC(=O)N2CCCC2)c2ccccc12)Nc1ccccc1`, the inhibition was -8.1% (inactive).

In the case of `Cc1ccc2c(Cl)cc(Cl)c(OCC(=O)NCc3ccco3)c2n1`, the inhibition is 101% (active).

As to `O=C(COc1ccc(S(=O)(=O)N2CCOCC2)cc1Cl)NCc1ccccn1`, the inhibition is -57.1% (inactive).

In the case of `CCOC(=O)c1c(-c2ccccc2)csc1N1C(=O)Nc2ccccc2N1O`, the inhibition is -27.8% (inactive).

For the compound `COC(=O)NC(NS(=O)(=O)c1ccccc1)(C(=O)OC)C(F)(F)F` (stereo unspecified), the inhibition is -0.4% (inactive).

`CC1(C)CC(=O)C(C=NCC2CCNCC2)=C(O)C1`: the inhibition is -6.2% (inactive).

On to `N#Cc1cc([N+](=O)[O-])ccc1NCC1CCCO1` (stereo unspecified), for which the inhibition is -26.2% (inactive).

In the case of `COc1ccc(CNCc2cccc(Oc3ccccc3)c2)cc1`, the inhibition is 65.8% (active).

For `Cc1ccccc1OCC(=O)N/N=C/c1ccc(N2CCOCC2)o1`, the inhibition was -23.5% (inactive).

For the compound `O=C(N/N=C/c1ccccn1)c1ccc(N/N=C/c2ccccn2)cc1`, the inhibition is -58.4% (inactive).

Regarding `O=C(Nc1ccc([N+](=O)[O-])cc1)C(=O)Nc1cccc(C(=O)O)c1`, the inhibition is 79.5% (active).

`O=C(O)c1[nH]c2ccccc2c1C(c1c(F)cccc1Cl)c1c(C(=O)O)[nH]c2ccccc12`: the inhibition is -43.4% (inactive).

Turning to `CC(=O)N1CCN=C1SCc1ccccc1Cl`, the inhibition is 1.2% (inactive).

Turning to `CCC1Oc2ccc(C)cc2N(CC(=O)N(Cc2cccnc2)Cc2cccc(F)c2)C1=O` (stereo unspecified), the inhibition was 34.6% (active).

As to `COC(=O)c1c(NC(C)=O)sc(C(=O)N2CCOCC2)c1C`, the inhibition is -4.7% (inactive).

Regarding `COCCn1c(=NC(=O)/C=C/c2ccccc2)sc2cc(NC(C)=O)ccc21`, the inhibition was -16.2% (inactive).

In the case of `CCC/C(O)=C1\C(=O)CCCC1=NCCc1c(C)[nH]c2ccc(C)cc12`, the inhibition is -7.7% (inactive).

Consider `COc1ccc(N(C(=O)c2ccco2)C(C(=O)NC2CCCC2)c2cccs2)cc1OC` (stereo unspecified), for which the inhibition was 2.7% (inactive).

As to `CC(CN1CCOCC1)OC(=O)c1ccccc1` (stereo unspecified), the inhibition was -4.8% (inactive).

For the compound `COc1ccc(CNC(=S)Nc2ccccc2-c2ccccc2)cc1`, the inhibition is -26.8% (inactive).

On to `O/N=C/c1cccc[n+]1CCCCCC[n+]1ccccc1/C=N/O`, for which the inhibition was 27.1% (inactive).

Regarding `Cc1c(CCOC(=O)c2cc([N+](=O)[O-])cc([N+](=O)[O-])c2)sc[n+]1CC(=O)c1ccccc1`, the inhibition is -27.6% (inactive).

In the case of `Clc1ccc(-n2nnc(-c3nccs3)n2)cc1Cl`, the inhibition is 110% (active).

On to `Nc1cc(-c2cccc(Br)c2)nn1Cc1ccccc1`, for which the inhibition is -9.7% (inactive).

Turning to `CCN(CC)S(=O)(=O)c1ccc(NS(=O)(=O)c2ccc(F)cc2)cc1`, the inhibition is 9.7% (inactive).

With `Cc1ccc(S(=O)(=O)NCCC(=O)O)cc1`, the inhibition is -3.1% (inactive).

For `Cn1c(N)c(C(=O)COC(=O)c2ccc(Cl)c(S(=O)(=O)N3CCCCC3)c2)c(=O)n(C)c1=O`, the inhibition was 64.3% (active).

As to `Oc1ccccc1N=Cc1c(O)ccc2oc3c(c12)CCCC3`, the inhibition was -2.1% (inactive).

Turning to `Cc1ccsc1/C=C/c1n[nH]c(=O)c(C#N)c1C`, the inhibition is 9.3% (inactive).

For `CCc1nc2sc3c(c2c(=O)n1CCO)CCC3`, the inhibition was -18.6% (inactive).

`O=c1cc(O)n(-c2ccccc2F)c(=S)[nH]1`: the inhibition was 0% (inactive).

`COc1ccccc1NC(=O)Cn1cnc2c(nc3n2CCCCC3)c1=O`: the inhibition is -24.1% (inactive).

For `COc1ccc(C2C(C#N)=C(N)N(c3cccnc3)C3=C2C(=O)CC(C)(C)C3)cc1OC` (stereo unspecified), the inhibition was 63.5% (active).

In the case of `COCCN1CCn2c(nc3cc(NC(=O)c4cccs4)ccc32)C1`, the inhibition is -28.2% (inactive).

In the case of `CC(C)Cc1nnc(NC(=O)CCC(=O)NC2CCCC2)s1`, the inhibition is -20.3% (inactive).

For the compound `COc1cccc(NC(=O)Cn2nc(Cc3cccnc3)c3ccccc3c2=O)c1`, the inhibition was -18.3% (inactive).

As for `COC(=O)c1c(NC(=O)CCl)sc(C(=O)N2CCOCC2)c1C`, the inhibition is 80.5% (active).

As to `O=C(O)/C=C/c1ccc(-n2ccnc2)cc1`, the inhibition was 1.1% (inactive).

Turning to `COc1cc(OC)cc(C(=O)N2CCC3(CC2)NCCc2[nH]cnc23)c1`, the inhibition is -20.2% (inactive).

As for `CC(C)(C)n1nnnc1C(c1ccc(F)cc1)N(Cc1ccc(F)cc1)Cc1ccco1` (stereo unspecified), the inhibition is -2.1% (inactive).

In the case of `Nc1ccc(Oc2cc(N)cc(Oc3ccccc3)c2)cc1`, the inhibition was -12.3% (inactive).

For the compound `Cc1ccc2ncnc(Nc3cccc([N+](=O)[O-])c3)c2c1`, the inhibition is 13.8% (inactive).

Turning to `Cc1cc(C)c(C#N)c(SCc2cc3c(cc2Cl)OCO3)n1`, the inhibition is 26.9% (inactive).

Turning to `O=C(NCc1ccccc1)C1CCCC1`, the inhibition is 67.7% (active).

Regarding `CCc1ccc(N(CC(=O)NC2CCCCC2)S(=O)(=O)c2c(C)noc2C)cc1`, the inhibition is -14.8% (inactive).

For `Cc1nc2cc(NS(=O)(=O)c3cccc4cccnc34)ccc2s1`, the inhibition is -11.7% (inactive).

For the compound `COc1ccc(Cl)cc1N/C(N)=N/c1nc(CSc2ccc(C)cc2)cc(=O)[nH]1`, the inhibition was -6% (inactive).

`C=CCn1c(C)csc1=Nc1ccc(C(=O)O)cc1`: the inhibition was -39.1% (inactive).

Take `C(=N\n1c2ccccc2c2ccccc21)/c1ccccc1`: the inhibition was 6.6% (inactive).

In the case of `OCCC1CN(Cc2cccc(-c3ccco3)c2)CCN1Cc1ccsc1` (stereo unspecified), the inhibition is -17.2% (inactive).

Turning to `COc1ccc(-c2[nH]c(-c3ccc(Cl)cc3)nc2SCC(=O)Nc2nccs2)cc1`, the inhibition was -3.8% (inactive).

For `CN(Cc1ccccc1)S(=O)(=O)c1nnc(NC(=O)c2ccccc2)s1`, the inhibition is 1.1% (inactive).

With `CCCCOC(=O)c1cccnc1`, the inhibition was 9.9% (inactive).

`Cc1ccc(-n2nc3c(=O)n(CC(=O)NCc4ccccn4)nc(C)c3c2C)cc1`: the inhibition was -3.4% (inactive).

For `COc1ccc(NC(=O)Cc2c(F)c(F)c(F)c(F)c2F)cc1OC`, the inhibition was 2.8% (inactive).

On to `O=C(COC(=O)c1ccco1)NC1CCCC1`, for which the inhibition is -23.8% (inactive).

As for `Cc1cccc2nc(CSc3nc4[nH]ncc4c(=O)n3-c3ccccc3Cl)cc(=O)n12`, the inhibition was 6.5% (inactive).

As for `CCn1c2ccccc2c2cc(C3C(C#N)=C(N)Oc4n[nH]c(COC)c43)ccc21` (stereo unspecified), the inhibition was 54.9% (active).

For `Cc1nc2ccc(S(=O)(=O)NCC(=O)N3CCN(c4ccccn4)CC3)cc2s1`, the inhibition is 8.2% (inactive).

On to `N#Cc1cc([N+](=O)[O-])ccc1NC(=O)COC(=O)CC1CCCC1`, for which the inhibition is -12.2% (inactive).

As to `Cc1ccc(-n2c([S-])c(C(=O)NC(C)c3ccccc3)[n+]3ccccc23)cc1` (stereo unspecified), the inhibition was -40.2% (inactive).

As for `Cc1nnc(SCC(=O)c2ccccc2F)n1Cc1ccccc1`, the inhibition was -6.1% (inactive).

As to `c1coc(CNc2nc3ccccc3n2CCN2CCOCC2)c1`, the inhibition is 43.1% (active).
